These results are taken from PubChem BioAssay (NCI).

SMILES strings stand for the structures. The panel holds about 83,000 compounds, 20% with a hit somewhere; the sample as a whole holds those more often.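 Cells were grown in 96-well plates and exposed to the test compound at a single concentration for 48 hours; results are reported as percent growth, with values below 10 considered active.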 Activity calls are given as the source filed them.

In the experiment the test system is KM12 colon. In words: NCI-60 one-dose screen, 48 h (100 = growth as untreated, 0 = no growth, -100 = all killed). As to conditions: 10 µM unless noted.
For the compound `C[C@H]1[C@H]2[C@H]3CC[C@@H]4[C@@]5(C)C/C(=C/c6ccco6)C(=O)C(C)(C)[C@@H]5CC[C@@]4(C)[C@]3(C)CC[C@]23CO[C@]1(C)[C@@H](C(=O)/C=C\c1ccco1)C3`, the growth is 99.8% (inactive).
The same measure for `O=C(CCCCCCN1CC(=O)N2[C@@H](c3ccccc3Cl)c3[nH]c4ccccc4c3C[C@H]2C1=O)NO`: 74.8% (inactive); for `O=C(Nc1cccc(C(F)(F)F)c1)Nc1cccc(C(F)(F)F)c1`: 4.98% (active); for `CC1=C([Se]CC(OC(=O)CC[Se]c2ccccc2)C(=O)NCCCCCC(=O)OCc2ccccc2)C(=O)c2ccccc2C1=O` (configuration not stated): 9.71% (active).
The same measure for `CCCCNC(=O)Oc1ccc2c(=O)c3sc4c(=O)c5ccccc5c(=O)c4c3c(=O)c2c1`: -29.9% (active); for `C=C1C(=O)O[C@H]2[C@H]1CC/C(COC(=O)C(=O)c1c[nH]c3ccc(OC)cc13)=C\CC[C@@]1(C)O[C@@H]21`: -71.2% (active); for `O=c1[nH]nc(-c2ccccc2)c2c(-c3ccccc3)onc12`: 29.8% (inactive).
`COc1cc(-c2nn(-c3ccccc3)cc2-c2ccnc(NCCNS(=O)(=O)c3ccc(Cl)cc3)n2)ccc1Cl`: the growth was 20.8% (inactive).
As for `CCCCn1c(=O)c2c(nc(NCCc3ccc(O)c(O)c3)n2CCC)n(CCCC)c1=O`, the growth was 61.3% (inactive).
`S=C(c1ccc2c(c1)OCO2)N1CCN(c2ccccc2Cl)CC1`: the growth was 103% (inactive).
The same measure for `CC1=NOC(=O)/C1=C\c1ccc(O)cc1`: 101% (inactive).
As for `O=[N+]([O-])c1ccc(N2c3ccncc3Sc3ccncc32)cc1`, the figure is 93.5% (inactive).
